Source: PubChem
Most compounds without a hit are left out; they make up all but 2.9% or so of the library.
H9c2 protect = modulators protecting cardiomyocytes from myocardial damage; protection from H2O2 cell death, % at 20 µM; AID 588492; 360,000 tested, 0.63% active; H9c2 cardiomyocytes, H2O2 injury protection, ATPLite, 2 h;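 active = compounds giving at least 50% protection of heart cells from peroxide-induced death in the single-dose screen, raw or plate-pattern-corrected value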;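 note: 0% = DMSO wells with peroxide and 100% = DMSO wells without peroxide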
Rtt109 HAT inh = C. albicans Rtt109 histone acetyltransferase inhibition; Q5AAJ8; purified Rtt109/Vps75, ThioGlo CoA-SH fluorescence, 4 h; inhibition, % at 34.9 µM; 330,000 tested, 0.16% active;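 active = inhibition of at least 50% in every replicate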
ABHD5-PLIN5 inh = blocks binding of human ABHD5 to perilipin-5. Q00G26+Q8WTS1. Split G. princeps luciferase complementation, luminescence, 4 h. inhibition, % at 4 µM. 360,000 tested, 0.78% active. AID 602281;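 active = inhibition above the mean inhibition across every tested compound plus 3 SD, cut at about 22% in these data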;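 note: 0% = DMSO only wells and the 100% control is not disclosed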
HGIII-sPLA2 inh = Inhibits HGIII-sPLA2 liposome hydrolysis, primary screen. QFRET BODIPY PC-A2 liposome hydrolysis, fluorescence. inhibition, % at 12.2 µM. 370,000 tested, 0.56% active. Q9NZ20;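 active = inhibition above mean plus 3 SD of compounds lying within the high and low control bounds, cut at about 19% in these data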;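 note: 0% = median of test compound wells and 100% = no enzyme DMSO wells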
Myeloid diff MLP = compounds promoting myeloid differentiation; ER-HoxA9 myeloid progenitors, lysozyme-GFP differentiation, flow cytometry; calls only at 10 µM; 360,000 tested, 1% active; AID 624256;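 active = normalized GFP-positive differentiation at or above the plate's own cutoff, the solvent-only control mean plus 3 SD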;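 note: cells exposed to compound for four days before flow analysis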
DAGLB inh = blocks human DAGLB lipase activity. AID 504411. HEK293T DAGLB membrane lysate, EnzChek fluorogenic substrate. inhibition, % at 5.17 µM. 340,000 tested, 0.059% active; in the data active = inhibition above about 34%;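 note: 0% = enzyme with vehicle and 100% = wells lacking enzyme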
Target sequence (Q8NCG7 whole entry, looked up): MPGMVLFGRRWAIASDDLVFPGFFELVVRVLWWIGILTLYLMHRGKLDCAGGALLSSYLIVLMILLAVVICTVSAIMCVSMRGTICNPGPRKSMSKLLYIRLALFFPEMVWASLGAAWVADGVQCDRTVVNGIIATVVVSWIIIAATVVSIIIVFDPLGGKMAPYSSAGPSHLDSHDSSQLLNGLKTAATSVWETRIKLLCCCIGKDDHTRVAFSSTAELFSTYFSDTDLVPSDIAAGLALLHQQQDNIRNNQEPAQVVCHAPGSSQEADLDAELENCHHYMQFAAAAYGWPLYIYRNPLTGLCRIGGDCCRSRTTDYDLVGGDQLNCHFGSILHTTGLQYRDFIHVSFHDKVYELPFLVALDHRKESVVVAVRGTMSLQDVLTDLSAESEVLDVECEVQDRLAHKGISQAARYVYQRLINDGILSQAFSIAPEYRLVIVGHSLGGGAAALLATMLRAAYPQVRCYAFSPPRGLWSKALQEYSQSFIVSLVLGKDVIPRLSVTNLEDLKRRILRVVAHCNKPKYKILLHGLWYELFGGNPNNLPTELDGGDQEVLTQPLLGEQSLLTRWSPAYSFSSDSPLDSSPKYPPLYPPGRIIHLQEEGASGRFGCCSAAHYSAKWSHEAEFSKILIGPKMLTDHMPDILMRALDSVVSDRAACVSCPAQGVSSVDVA
Myeloid diff CP1 = compounds promoting myeloid differentiation; shares compounds with Myeloid diff MLP; ER-HoxA9 myeloid progenitors, GFP/Mac1 double-positive flow; calls only; 2,300 tested, 2% active; AID 651706;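 active = share of green or green-and-red cells above 9 and 9% in run 1 or 4 and 3% in run 2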
GFP autofluor = counter-screen for myeloid differentiation promoters: compound fluorescence; shares compounds with Myeloid diff MLP; ER-HoxA9 myeloid progenitors, no estrogen, GFP autofluorescence flow cytometry; vehicle wells 0%, positive control 100%; fluorescence response, % (no concentration beside the values); 2,300 tested, 7.4% active;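 active = over 5% cells positive for green fluorescent reporter, or over 2% positive for both it and APC stain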;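 note: range taken on the double positive population between DMSO and positive control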
An asterisk follows results filed as active; i = inactive; nt = no result shown; + = active, no number.

SMILES	H9c2 protect	Rtt109 HAT inh	ABHD5-PLIN5 inh	HGIII-sPLA2 inh	Myeloid diff MLP	DAGLB inh	Myeloid diff CP1	GFP autofluor
O=C(OCCOc1cccc(Cl)c1)C1CCN(S(=O)(=O)c2ccccc2)CC1	-6.2	-7.9	-2.3	-27.0	i	-5.9	nt	nt
CC(C)CNC(=O)c1ccccc1SCC(=O)NC12CC3CC(CC(C3)C1)C2	-1.4	19.7	1.4	6.9	+	2.6	i	3.8
Cc1cc(/C=C2\SC(=S)N(C)C2=O)c(C)n1-c1cccc(O)c1	-20.6	-0.4	6.4	-5.1	+	-1.0	i	4.8
CC(=O)c1ccc(OCc2cc(C(=O)NC(C)CCn3cccn3)no2)cc1 (stereo unspecified)	-3.3	9.3	-4.5	4.5	i	-0.3	nt	nt
CCN(CC)CC(=O)Nc1ccc(-c2nc3cc(NC(=O)CN(CC)CC)ccc3o2)cc1	3.2	-1.7	-0.1	-15.1	i	-3.6	nt	nt
Cc1nn(C)c(Cl)c1NC(=O)OCc1ccc(Cl)cc1Cl	-18.4	4.9	-1.4	1.4	i	-1.1	nt	nt
CCC/C=C/c1ccc(CN2C(C(C)C)C(=O)N(Cc3cn(CCC4OCCO4)nn3)CCS2(=O)=O)cc1 (stereo unspecified)	-5.3	nt	5.6	-42.0	i	-2.8	i	0.0
CCOC(=O)c1c(C)[nH]c(C)c1C(=O)COC(=O)/C=C/c1ccccc1[N+](=O)[O-]	4.4	-16.2	2.9	-9.0	+	-0.4	i	0.2
CC1(C)CC(=O)C2=C(C1)N(Cc1ccco1)C(=O)C2(NC(=O)C1CCCCC1)C(F)(F)F (stereo unspecified)	-0.7	15.4	12.9	4.2	i	1.5	i	0.3
CC1CCCCC1NC(=O)C(=O)NCC1CCCO1 (stereo unspecified)	-1.6	-3.2	8.7	10.1	i	4.0	i	0.3
CC(=O)O[C@]1(C(C)=O)CC[C@H]2[C@@H]3C=C(Cl)C4=CC(=O)CC[C@]4(C)[C@H]3CC[C@@]21C	5.0	18.0	3.0	-11.2	i	0.6	i	0.5
CC(=O)Nc1ccc(S(=O)(=O)NCC(=O)OCC(=O)c2cc(C)n(-c3ccc4c(c3)OCO4)c2C)cc1	6.2	12.1	8.6	-16.6	i	1.5	nt	nt
COc1ccc(N2C(=O)CSC23CCC(C(C)(C)C)CC3)cc1 (stereo unspecified)	-9.3	-3.1	0.6	1.4	i	2.7	nt	nt
Cc1nnc(SCCn2c(N(C)Cc3ccccc3)nc3c2c(=O)[nH]c(=O)n3C)s1	6.5	9.3	6.9	-2.8	+	3.0	i	0.3
C[C@H]1CN([C@@H](C)CO)C(=O)CCCn2nncc2CO[C@H]1CN(C)S(=O)(=O)c1ccc2c(c1)OCCCO2	0.2	nt	9.5	5.0	i	-4.0	i	0.0
Cc1ccsc1C(=O)OCC(=O)NCc1ccccc1	-7.0	2.8	2.9	-5.6	i	-1.6	nt	nt
C[C@H](O)[C@@H]1C(=O)N2CCc3ccc(-c4ccccc4)cc3[C@@H]2C[C@@H]1N(C)C(=S)Nc1ccc(F)cc1	-7.4	nt	4.7	10.5	i	-1.1	i	86.8*
Cn1c(=O)c2c(nc(NCCc3ccccc3)n2Cc2ccc(F)cc2)n(C)c1=O	-18.6	5.7	2.2	10.5	i	0.5	nt	nt
O=C(Nc1nc(-c2ccc(Cl)cc2)cs1)C1=COCCO1	-17.0	8.5	1.4	3.7	i	-7.7	i	0.0
Cc1ccc(Cl)cc1N1CCN(C(=O)C2CCC(=O)N(C3CCCCCC3)C2)CC1 (stereo unspecified)	-20.0	22.7	15.2	-5.6	+	3.2	i	1.1
Nc1[nH]c(C(=O)c2ccccc2)c(-c2ccc(Br)cc2)c1C(=O)c1cccs1	nt	nt	-18.6	-12.7	i	nt	nt	nt
O=C(O)C1C2C=CC(C2)C1C(=O)OC1CC2CCC1C2 (stereo unspecified)	1.3	nt	9.1	6.2	+	-1.9	i	0.0
CCNS(=O)(=O)c1ccc2nc(NC(=O)c3cccnc3)sc2c1	-5.6	4.4	-2.4	-5.2	i	1.3	nt	nt
Cc1ccc(C)c(/C(O)=C2\C(=O)C(=O)N(CCCn3ccnc3)C2c2ccncc2)c1 (stereo unspecified)	8.8	2.6	6.4	-1.7	+	-3.4	i	0.3
Cc1ccc(S(=O)(=O)N2CCOCC2)cc1NC(=O)COC(=O)/C=C/c1ccc(F)cc1	-15.9	0.7	-4.7	-7.9	i	-2.7	i	0.5
SMILES	H9c2 protect	Rtt109 HAT inh	ABHD5-PLIN5 inh	HGIII-sPLA2 inh	Myeloid diff MLP	DAGLB inh	Myeloid diff CP1	GFP autofluor
C[n+]1c2n(c3ccccc31)N=C(c1cc(C(C)(C)C)c(O)c(C(C)(C)C)c1)CS2	-25.7	25.1	12.2	-2.5	+	3.0	i	0.0
CC(C)C1C(=O)N(Cc2cn(CC3CCCCC3)nn2)CCS(=O)(=O)N1Cc1ccc(-c2ccc(F)cc2)cc1 (stereo unspecified)	-9.3	nt	7.3	-19.4	i	-1.7	i	0.4
O=C(ONC(=O)C1C2C=CC(C2)C1C(=O)NOC(=O)c1ccccc1)c1ccccc1 (stereo unspecified)	6.9	-5.2	2.8	5.0	i	1.9	i	0.0
CCOC(=O)c1c(C)[nH]c(C(=O)COC(=O)/C=C/c2ccc(O)c(OC)c2)c1C	-1.8	-2.5	-6.5	-18.5	i	-3.0	i	0.0
COc1cc(NC(=O)COC(=O)/C=C/c2ccccc2Cl)cc(OC)c1	-0.6	-10.4	-6.7	-5.5	i	-7.2	i	0.0
COc1ccc(-c2csc3ncn(-c4ccccc4OC)c(=O)c23)cc1OC	17.6	3.8	9.9	-2.6	+	4.8	i	0.0
CC1CC(C)(C)NC(=S)N1CCC(=O)N1c2ccccc2CC1C (stereo unspecified)	11.4	1.7	9.3	13.7	i	2.1	nt	nt
O=C(/C=C/c1ccccc1)NC(=S)NNC(=O)c1ccco1	9.9	-9.2	-4.2	18.2	i	2.0	nt	nt
C=CC[N+]1(CC#Cc2ccccc2)CCCC1	0.5	-3.1	-1.8	4.8	+	-1.2	i	0.4
CCOCCCNC(=O)Cc1c(C(=O)O)[nH]c2ccc(Cl)cc12	2.7	-0.4	3.1	-2.0	i	1.5	i	0.4
CCCCCCCNc1cccc(C)c1	-8.0	-1.2	-10.3	7.8	i	1.9	i	0.6
CCCS(=O)(=O)N1CCCC(C(=O)NC2CCCCC2)C1 (stereo unspecified)	2.8	-10.5	-4.2	11.0	i	-1.7	nt	nt
C[C@@H]1CN([C@@H](C)CO)C(=O)CCCn2nncc2CO[C@@H]1CN(C)C(=O)Nc1cccc(Oc2ccccn2)c1	-4.8	nt	3.6	8.5	i	0.7	i	0.0
Cc1ccccc1NC(=S)NNC(=O)c1ccoc1C	-5.7	-0.4	-6.3	10.0	i	-1.6	nt	nt
COc1cccc(C2CC(c3ccccc3)=NN2S(=O)(=O)c2ccc(C)cc2)c1OC (stereo unspecified)	-5.0	49.2	5.3	-3.1	+	-7.0	i	92.7*
Cc1sc2ncnc(NCCc3ccc(S(N)(=O)=O)cc3)c2c1C	-27.1	0.1	0.6	-8.5	i	1.8	i	0.4
CC(C)(C)c1nc(CN2CCCCC2)cc(CN2CCCCC2)c1O	-15.1	-2.1	2.8	-4.9	+	-1.2	i	0.0
COc1ccc(Cl)cc1/C=C1/C(=O)ON=C1C	-3.0	4.6	7.9	-3.1	i	3.3	nt	nt
